In PubChem BioAssay AID504727 (Broad Institute, 2011):
The source made the active and inactive calls.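 How the source made its calls: active means fitted half-maximal concentration AC50 at or below ten times the highest valid tested dose, with signal falling as DNA is displaced (actives reach about 34 µM in these data); inconclusive means flat fit at moderate signal loss, or poor fit quality; inactive means the rest, including signal rising instead of falling.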

experiment: DNA intercalators displacing acridine orange, dose response, artefact control for KSHV LANA DNA-binding inhibitor project, biochemical, fluorescence polarization, cherry-picked samples, set 2 (AID 504727); settings: AC50: Acridine orange-DNA displacement; series mostly up to 35 µM

AC50, active:
CCCN(CCC)S(=O)(=O)c1ccc(C(=O)OCCN2C(=O)c3cccc4c(N5CCOCC5)ccc(c34)C2=O)cc1 6.89 µM, COc1ccc2nc3ccccc3[n+]([O-])c2c1 26 µM, CC(=O)OCCn1c2nc(=O)[nH]c(=O)c-2nc2cc(C)c(C)cc21 0.342 µM, O=C1/C(=C/c2ccco2)Oc2c1ccc(O)c2CN1CCCCC1 18.9 µM, C/C(=N/NC(=O)c1ccncc1)c1cc2ccc(O)cc2oc1=O 0.343 µM

AC50, inactive:
CSCCC(NC(=O)c1ccccc1Cl)C(=O)N1CCCC(C)C1 (centres undefined), Cc1cccc(-c2nsc(SCC(=O)Nc3nccs3)n2)c1, O=C1NC(=S)S/C1=C\C=C\c1ccc([N+](=O)[O-])o1, CC(C)(CS(=O)(=O)[O-])NC(=O)CC[N+](C)(C)CCO, CCCCCn1nc(-c2ccccc2)c2nc3ccccc3nc21 > 35 µM, Brc1c(CSc2nncc3ccccc23)nc2ccccn12, Cn1c2ccccc2c2cnn(CC(=O)Nc3cccc(F)c3)c(=O)c21, CCOC(=O)c1cnc(SC)nc1Sc1ccc(Cl)cc1Cl, CC1CC(C)CN(C(=O)c2ccc3ncsc3c2)C1 (centres undefined), Cc1c(C)n(Cc2ccccc2)c2ncnc(Cl)c12, O=c1[nH]c(=S)[nH]c2c1C(c1ccc(Br)cc1)c1c([nH]c(=S)[nH]c1=O)O2, Cc1cc(Cl)ccc1N1C(=O)CC(NNC(=O)c2cccnc2)C1=O (centres undefined), CC(C)CN(C(=O)CSc1nncn1C)C1CCS(=O)(=O)C1 (centres undefined), C=CCn1c(C)cc(-c2csc(NC(=O)CCc3nc4ccccc4c(=O)[nH]3)n2)c1C, O=C(O)c1cc(N2C(=O)C=CC2=O)cc(N2C(=O)C=CC2=O)c1, CC(=O)NC(C(=O)c1ccccc1)C(=O)c1ccccc1, Nc1ccc2c(O)cc(S(=O)(=O)O)cc2c1, C/C(=N/NC(=O)c1cc(O)c(O)c(O)c1)c1ccc([N+](=O)[O-])cc1, N=C1/C(=C/c2ccc(-c3cccc(C(=O)O)c3)o2)C(=O)N=C2SC(CC(=O)N3CCOCC3)=NN12, CSc1ccc(/C=N/Nc2cccc(C(=O)O)c2)cc1, COc1ccc(C2c3ccc(O)cc3Oc3ncn(CCCO)c(=N)c32)cc1OC (centres undefined), O=C(O)c1ccccc1NC(=O)c1cc(-c2ccccc2)nc2ccccc12, O=S(=O)(O)c1cccc2cccc(Nc3ccccc3)c12, CCOC(=O)c1ccccc1Nc1cc(C)nc2nc(C)nn12, Cc1ccc(-c2nnc(-c3ccc(NC(=O)c4ccco4)cc3)o2)cc1, CCc1noc(C)c1C(=O)NCCc1c[nH]c2ccccc12, Cc1cccc(C)c1NC(=O)CSc1nnc(-c2ccco2)c(-c2ccco2)n1, COc1cc(SC)ccc1C(=O)Nc1nc(C)cs1, CCN(C(=O)COC(=O)c1ccc([N+](=O)[O-])o1)C1CCCCC1, O=C(NCc1cccnc1)C(=O)C1C(=O)Nc2ccccc21 (centres undefined), CC(=O)OCCCn1c(C)[n+](C)c2cc(Cl)c(Cl)cc21, CCOC(=O)CN1NC2(CCCCCC2)NC1=S, CC[C@H](C)[C@H](NC(N)=O)C(=O)Nc1ccc(NC(C)=O)cc1, O=C(O)CC1(CC(=O)NCc2ccncc2)CCCCC1
